In PubChem BioAssay (NCI):
About 83,000 compounds went through this panel and 20% of them were active in at least one assay; those are over-represented in the sample as a whole.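 Negative percent growth values reflect cell death: -40 means 40% of the cells present at the start died, and -100 means all died.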 Calls of active or inactive are those of the source. Rule for the calls: active = growth percent below 10; inactive = the rest.

Assays:
Assay in all cases: NCI-60 one-dose screen, 48 h (100 = growth as untreated, 0 = no growth, -100 = all killed)
Conditions in all cases: 10 µM unless noted
RPMI-8226 leukemia = tested on: RPMI-8226 leukemia
OVCAR-8 ovarian = tested on: OVCAR-8 ovarian
OVCAR-5 ovarian = tested on: OVCAR-5 ovarian
OVCAR-4 ovarian = tested on: OVCAR-4 ovarian
SK-OV-3 ovarian = tested on: SK-OV-3 ovarian
IGROV1 ovarian = tested on: IGROV1 ovarian
OVCAR-3 ovarian = tested on: OVCAR-3 ovarian
HS 578T breast = tested on: HS 578T breast
NCI/ADR-RES ovarian = tested on: NCI/ADR-RES ovarian
T-47D breast = tested on: T-47D breast
BT-549 breast = tested on: BT-549 breast
MDA-MB-435 melanoma = tested on: MDA-MB-435 melanoma
SW-620 colon = tested on: SW-620 colon
MCF7 breast = tested on: MCF7 breast
HCT-116 colon = tested on: HCT-116 colon
KM12 colon = tested on: KM12 colon
HCC-2998 colon = tested on: HCC-2998 colon

Measured: growth

COC(/C=C/c1ccc([N+](=O)[O-])cc1)OC
inactive: RPMI-8226 leukemia 70% | OVCAR-8 ovarian 84.4% | OVCAR-5 ovarian 99.8% | OVCAR-4 ovarian 96.6% | SK-OV-3 ovarian 110% | IGROV1 ovarian 89% | OVCAR-3 ovarian 120% | HS 578T breast 122% | NCI/ADR-RES ovarian 96% | T-47D breast 52% | BT-549 breast 118% | MDA-MB-435 melanoma 96.8% | SW-620 colon 85.2% | MCF7 breast 77.2% | HCT-116 colon 27.3% | KM12 colon 110%

CN1CCN(Cc2ccc(NC(=O)c3[nH]ncc3Nc3ncnc4sccc34)cc2)CC1
active: RPMI-8226 leukemia -4.38% | OVCAR-3 ovarian 3.42% | HS 578T breast -2.25% | BT-549 breast -5.78% | SW-620 colon 6.8% | MCF7 breast 9.47% | HCT-116 colon 6.91% | HCC-2998 colon -1.02% | KM12 colon 5.21%
inactive: OVCAR-8 ovarian 12% | OVCAR-5 ovarian 21.2% | OVCAR-4 ovarian 10.2% | SK-OV-3 ovarian 31.4% | IGROV1 ovarian 23.6% | NCI/ADR-RES ovarian 16.4% | T-47D breast 27.7% | MDA-MB-435 melanoma 25.8%

CCCCCCCCCCCCCCCCCCSC1=CC(=O)C(OC)=C(OC)C1=O
inactive: RPMI-8226 leukemia 40.8% | OVCAR-8 ovarian 86.2% | OVCAR-5 ovarian 94.3% | OVCAR-4 ovarian 109% | SK-OV-3 ovarian 95.7% | IGROV1 ovarian 106% | OVCAR-3 ovarian 98.2% | HS 578T breast 90.9% | NCI/ADR-RES ovarian 91.7% | T-47D breast 87.9% | BT-549 breast 111% | MDA-MB-435 melanoma 68.2% | SW-620 colon 81.5% | MCF7 breast 96.8% | HCT-116 colon 97.9% | KM12 colon 94.4%

Cc1ccc2c(NCCCN(C)C)c3c(C)nn(C)c3nc2c1
active: OVCAR-8 ovarian -5.26% | MCF7 breast 5.14%
inactive: RPMI-8226 leukemia 27.8% | OVCAR-5 ovarian 39.3% | OVCAR-4 ovarian 28.7% | SK-OV-3 ovarian 39.2% | IGROV1 ovarian 29.2% | OVCAR-3 ovarian 49.3% | HS 578T breast 74.1% | NCI/ADR-RES ovarian 45.3% | T-47D breast 44.8% | BT-549 breast 54.3% | MDA-MB-435 melanoma 37.1% | HCT-116 colon 20.2% | HCC-2998 colon 59.3% | KM12 colon 32.8%

N#Cc1ccc(NC(=O)Nc2ccc(Cc3ccc(NC(=O)Nc4ccc(C#N)cc4)cc3)cc2)cc1
inactive: OVCAR-8 ovarian 38.7% | OVCAR-5 ovarian 69.6% | OVCAR-4 ovarian 15% | SK-OV-3 ovarian 68.6% | IGROV1 ovarian 29.6% | OVCAR-3 ovarian 18.8% | HS 578T breast 47.9% | NCI/ADR-RES ovarian 52.7% | BT-549 breast 20.7% | SW-620 colon 34% | HCT-116 colon 18.8% | HCC-2998 colon 40.1% | KM12 colon 18.7%
active: RPMI-8226 leukemia -2.1% | MDA-MB-435 melanoma 7.5% | MCF7 breast 6.82%

CCOC(=O)/C=C/c1ccc(C(=O)OCC)[nH]1
inactive: RPMI-8226 leukemia 75.4% | OVCAR-8 ovarian 62.9% | OVCAR-5 ovarian 75.5% | OVCAR-4 ovarian 108% | SK-OV-3 ovarian 84.8% | IGROV1 ovarian 42.4% | OVCAR-3 ovarian 22.6% | T-47D breast 34.9% | BT-549 breast 88.2% | SW-620 colon 19.2% | MCF7 breast 25.7% | HCT-116 colon 26.3% | HCC-2998 colon 44.1% | KM12 colon 26.6%
active: NCI/ADR-RES ovarian 8.24% | MDA-MB-435 melanoma -39.5%

CCCCCCCCSC1=CC(=O)C(OC)=C(OC)C1=O
inactive: OVCAR-5 ovarian 28% | OVCAR-4 ovarian 21.5% | SK-OV-3 ovarian 86.4% | IGROV1 ovarian 43.2% | HS 578T breast 63% | BT-549 breast 68.8% | MCF7 breast 13.1% | KM12 colon 29.5%
active: RPMI-8226 leukemia -24.5% | OVCAR-8 ovarian -9.18% | OVCAR-3 ovarian -40.8% | NCI/ADR-RES ovarian -27.1% | T-47D breast -76.6% | MDA-MB-435 melanoma 7.62% | SW-620 colon -60.5% | HCT-116 colon -49.9%

O=C1C=CC(Nc2ccccc2[N+](=O)[O-])C1Nc1ccccc1[N+](=O)[O-] (centres undefined)
inactive: OVCAR-8 ovarian 31% | OVCAR-5 ovarian 12.3% | SK-OV-3 ovarian 109% | IGROV1 ovarian 86% | HS 578T breast 32% | KM12 colon 58.3%
active: RPMI-8226 leukemia -17.4% | OVCAR-4 ovarian 3.47% | OVCAR-3 ovarian -81.3% | NCI/ADR-RES ovarian -26.8% | BT-549 breast -58.7% | MDA-MB-435 melanoma 8.78% | SW-620 colon -71.6% | MCF7 breast -77.3% | HCT-116 colon -89.5% | HCC-2998 colon 6.76%

CCOC(=O)C(CC)n1c(=O)c2cc(OC)c(OC)cc2c2cnc3[nH]ccc3c21 (centres undefined)
inactive: RPMI-8226 leukemia 70.1% | OVCAR-8 ovarian 80% | OVCAR-5 ovarian 63.8% | OVCAR-4 ovarian 93.3% | SK-OV-3 ovarian 58.5% | IGROV1 ovarian 19.7% | OVCAR-3 ovarian 76.3% | HS 578T breast 41.7% | NCI/ADR-RES ovarian 73.3% | T-47D breast 26.1% | BT-549 breast 47.6% | MDA-MB-435 melanoma 88.2% | MCF7 breast 50.1% | HCT-116 colon 67.9% | HCC-2998 colon 83.4% | KM12 colon 26%

CN1Cc2c(cc(CN3CCCCC3)n2C)C(c2ccc(Br)cc2)C1 (centres undefined)
inactive: RPMI-8226 leukemia 81.4% | OVCAR-8 ovarian 96.9% | OVCAR-5 ovarian 96.1% | OVCAR-4 ovarian 86.6% | SK-OV-3 ovarian 93.7% | IGROV1 ovarian 96.3% | OVCAR-3 ovarian 95.4% | HS 578T breast 76.3% | NCI/ADR-RES ovarian 88.1% | BT-549 breast 83.1% | MDA-MB-435 melanoma 65.5% | SW-620 colon 90.8% | MCF7 breast 71.8% | HCT-116 colon 61.8% | HCC-2998 colon 84.2% | KM12 colon 94.5%

CC(=O)Oc1ccc(Nc2c3ccccc3nc3ccccc23)cc1
inactive: OVCAR-5 ovarian 18% | OVCAR-4 ovarian 13.8% | HS 578T breast 25.1% | NCI/ADR-RES ovarian 23.8% | BT-549 breast 55.2% | HCT-116 colon 14% | KM12 colon 18.1%
active: RPMI-8226 leukemia -16.2% | OVCAR-8 ovarian -58.9% | SK-OV-3 ovarian 3.92% | IGROV1 ovarian -11.8% | OVCAR-3 ovarian 9.24% | T-47D breast 7.4% | MDA-MB-435 melanoma 8.19% | SW-620 colon 3.73% | MCF7 breast 3.91%

CN(C)CCCC(=O)Nc1ccc(Cn2nnc3c2C(=O)c2nnn(Cc4ccc(NC(=O)CCCN(C)C)cc4)c2C3=O)cc1
active: OVCAR-4 ovarian -98.6% | OVCAR-3 ovarian 4.3% | T-47D breast -5.44% | MDA-MB-435 melanoma -83.7% | MCF7 breast -40% | HCT-116 colon 6.95%
inactive: OVCAR-8 ovarian 86.6% | OVCAR-5 ovarian 115% | SK-OV-3 ovarian 89.8% | IGROV1 ovarian 57.3% | HS 578T breast 112% | NCI/ADR-RES ovarian 108% | BT-549 breast 80.5% | SW-620 colon 52.3% | HCC-2998 colon 59.3% | KM12 colon 81.4%

COc1ccc(-c2nn(-c3ccccc3)cc2/C=C2\SC(=O)NC2=O)cc1
inactive: RPMI-8226 leukemia 78.7% | OVCAR-8 ovarian 101% | OVCAR-5 ovarian 99.4% | OVCAR-4 ovarian 89.5% | SK-OV-3 ovarian 93.3% | OVCAR-3 ovarian 110% | HS 578T breast 106% | NCI/ADR-RES ovarian 106% | T-47D breast 85.9% | BT-549 breast 101% | MDA-MB-435 melanoma 108% | SW-620 colon 107% | MCF7 breast 85.2% | HCT-116 colon 95.1% | HCC-2998 colon 109% | KM12 colon 98.1%

COc1ccc2[nH]c(=O)c(/C=C/C(=O)c3ccc(Nc4nccc(-c5ccc6ccccc6c5)n4)cc3)cc2c1
inactive: RPMI-8226 leukemia 105% | OVCAR-8 ovarian 100% | OVCAR-5 ovarian 104% | OVCAR-4 ovarian 131% | SK-OV-3 ovarian 105% | OVCAR-3 ovarian 105% | HS 578T breast 98.8% | NCI/ADR-RES ovarian 99.2% | T-47D breast 97.2% | BT-549 breast 98.9% | MDA-MB-435 melanoma 108% | SW-620 colon 97.1% | MCF7 breast 92.8% | HCT-116 colon 91.1% | HCC-2998 colon 104% | KM12 colon 93.3%

COc1ccc(-c2c3c(nc4n[nH]c(-c5ccc(Cl)cc5)c24)-c2ccccc2C(=O)C3=O)cc1
inactive: OVCAR-4 ovarian 23% | SK-OV-3 ovarian 42.5% | T-47D breast 17% | BT-549 breast 20.5%
active: RPMI-8226 leukemia -11.4% | OVCAR-8 ovarian 3.87% | OVCAR-3 ovarian -17.2% | HS 578T breast 7.1% | NCI/ADR-RES ovarian -3.63% | MDA-MB-435 melanoma -86.2% | SW-620 colon -66.1% | MCF7 breast 1.77% | HCT-116 colon -44.5% | HCC-2998 colon -25.5% | KM12 colon -20.6%

CN1C2CCC1/C(=C\c1ccc(Cl)cc1)C1=C2[C@@H](c2ccc(Cl)cc2)C(C#N)=C(N)O1 (some centres undefined)
inactive: RPMI-8226 leukemia 62.6% | OVCAR-8 ovarian 93.3% | OVCAR-5 ovarian 84.5% | OVCAR-4 ovarian 75.6% | SK-OV-3 ovarian 94.8% | OVCAR-3 ovarian 92.5% | HS 578T breast 95.1% | NCI/ADR-RES ovarian 95.8% | T-47D breast 81.7% | BT-549 breast 97.5% | MDA-MB-435 melanoma 91.5% | SW-620 colon 94.3% | MCF7 breast 66% | HCT-116 colon 63.7% | HCC-2998 colon 104% | KM12 colon 95%

CNC(=O)c1cc(Oc2ccc3nc(NC(=O)Nc4ccc(CN5CCOCC5)c(C(F)(F)F)c4)sc3c2)ccn1
active: RPMI-8226 leukemia 5.34% | OVCAR-3 ovarian 6.85% | NCI/ADR-RES ovarian 4.65% | MCF7 breast 6.95% | HCT-116 colon 6.2% | KM12 colon 6.28%
inactive: OVCAR-8 ovarian 18% | OVCAR-5 ovarian 38.6% | OVCAR-4 ovarian 20% | SK-OV-3 ovarian 79.1% | HS 578T breast 47.3% | T-47D breast 22.7% | BT-549 breast 12.2% | MDA-MB-435 melanoma 13% | SW-620 colon 27.4% | HCC-2998 colon 32.3%

O=c1c2cccc3c(NC4CCCCC4)ccc(c32)c2nc3ccccc3n12
inactive: RPMI-8226 leukemia 75.6% | OVCAR-8 ovarian 97.9% | OVCAR-4 ovarian 80.1% | SK-OV-3 ovarian 98.3% | IGROV1 ovarian 41.2% | OVCAR-3 ovarian 86.8% | HS 578T breast 96% | NCI/ADR-RES ovarian 95.5% | T-47D breast 32.5% | BT-549 breast 94.1% | MDA-MB-435 melanoma 103% | SW-620 colon 80.1% | MCF7 breast 13.5% | HCT-116 colon 85.3% | HCC-2998 colon 51.7% | KM12 colon 81.1%

O=C(/C=C/c1ccc(Cl)cc1)c1ccc(O)c(CN2CCN(c3cc4c(cc3F)c(=O)c(C(=O)O)cn4C3CC3)CC2)c1
inactive: RPMI-8226 leukemia 16.5% | OVCAR-8 ovarian 27.4% | OVCAR-4 ovarian 89.2% | SK-OV-3 ovarian 73.8% | IGROV1 ovarian 51.6% | OVCAR-3 ovarian 73.9% | HS 578T breast 47% | NCI/ADR-RES ovarian 65.7% | T-47D breast 53.4% | BT-549 breast 46.3% | MDA-MB-435 melanoma 52% | SW-620 colon 47.8% | MCF7 breast 45.6% | HCT-116 colon 12.6% | HCC-2998 colon 59.4% | KM12 colon 59.3%
